About 83,000 compounds went through this panel and 20% of them were active in at least one assay; those are over-represented in the sample as a whole.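 Interpretation: 100, growth as untreated; towards 0, rising growth inhibition; 0, no net growth; 0 to -100, cell death. Compounds scoring below 10 were considered active.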 Values without a mark were called inactive. Active and inactive are the calls of the source.

Test systems include NCI-H23 lung; NCI-H226 lung; NCI-H322M lung; HOP-62 NSCLC; NCI-H460 lung; HOP-92 NSCLC; NCI-H522 lung; A549/ATCC NSCLC; 786-0 renal; COLO 205 colon.
Holding throughout (test): NCI-60 one-dose screen, 48 h (100 = growth as untreated, 0 = no growth, -100 = all killed)
Settings in all cases: 10 µM unless noted

Consider `CCN(CC)CCn1c2ccc(OC)cc2c2sc3cc(OC)ccc3c(=O)c21`, for which the growth is 23.1% with NCI-H23 lung; 71.4% with NCI-H226 lung; 29.8% with NCI-H322M lung; 38.1% in the test on HOP-62 NSCLC; 9.41% (active) in the test with NCI-H460 lung; 41.7% with HOP-92 NSCLC. Also, the growth with NCI-H522 lung was 48.1%; in the test on A549/ATCC NSCLC, 19.1%; in the test on 786-0 renal, 11.1%; in the test with COLO 205 colon, 18.6%.

In the case of `Fc1cccc(Oc2ccc(Nc3ncnc4ccc(OCCCN5CCOCC5)cc34)cc2Cl)c1`, the growth with NCI-H23 lung is 73.5%; in the test on NCI-H226 lung, 88.1%; in the test with NCI-H322M lung it was 37.7%; in the test with HOP-62 NSCLC, 82.5%; with NCI-H460 lung, 42.5%; in the test with HOP-92 NSCLC it was 54.3%. In addition, the growth with NCI-H522 lung was 43.8%; with A549/ATCC NSCLC it was 48.3%; in the test with 786-0 renal it was 51.9%; in the test with COLO 205 colon, 79.4%.

For `COc1cc(-c2nc3sccn3c2-c2ccnc(NCCNS(=O)(=O)c3ccccc3)n2)ccc1F`, the growth was 67.6% in the test on NCI-H23 lung; 41.2% in the test on NCI-H226 lung; 67.7% in the test on NCI-H322M lung; 73.2% in the test with HOP-62 NSCLC; 60.4% with NCI-H460 lung; 47.8% with HOP-92 NSCLC. For the same compound, the growth in the test on NCI-H522 lung was 36.2%; in the test with A549/ATCC NSCLC it was 45.5%; in the test on 786-0 renal it was 61.4%; with COLO 205 colon it was 40.4%.

In the case of `O=C(CSc1nnc(-c2cnccn2)n1-c1ccccc1)c1ccc(Cl)cc1`, the growth with NCI-H23 lung is 108%; in the test on NCI-H226 lung it was 104%; in the test with NCI-H322M lung it was 95.5%; in the test with HOP-62 NSCLC, 97.7%; with NCI-H460 lung, 103%; in the test with HOP-92 NSCLC, 81.4%. The growth in the test with NCI-H522 lung was 95.3%; in the test on A549/ATCC NSCLC, 91.7%; in the test on 786-0 renal, 95.1%; in the test with COLO 205 colon it was 99.6%.

Take `O=C(Nc1nc2ccccc2s1)c1ccc(F)cc1`: the growth in the test with NCI-H23 lung is 89.9%; in the test with NCI-H226 lung, 92.7%; with NCI-H322M lung, 92.5%; in the test on HOP-62 NSCLC it was 106%; in the test with NCI-H460 lung it was 69.2%; with HOP-92 NSCLC, 78.7%. For the same compound, the growth in the test with NCI-H522 lung was 92.2%; in the test with A549/ATCC NSCLC, 98.4%; with 786-0 renal, 108%; with COLO 205 colon, 118%.

For the compound `COc1ccc(OC)c(-c2nc(SCC(=O)c3ccc(C#N)cc3)[nH]c(=O)c2C#N)c1`, the growth in the test with NCI-H23 lung is 98.1%; in the test on NCI-H226 lung, 101%; with NCI-H322M lung, 105%; in the test on HOP-62 NSCLC it was 99.7%; in the test with NCI-H460 lung, 112%; with HOP-92 NSCLC, 99%. Moreover, the growth in the test with NCI-H522 lung is 90.4%; in the test with A549/ATCC NSCLC it was 103%; in the test on 786-0 renal, 101%; in the test with COLO 205 colon, 86.9%.

Take `C=CCn1c(SCC(=O)Nc2ccc(C(=O)/C=C/c3ccc(Cl)cc3)cc2)nnc1-c1ccc(Br)cc1`: the growth is 83.7% in the test on NCI-H23 lung; 80.7% in the test with NCI-H226 lung; 91.8% in the test on NCI-H322M lung; 104% in the test with HOP-62 NSCLC; 83.1% with NCI-H460 lung; 87.2% in the test on HOP-92 NSCLC. Further, the growth in the test on NCI-H522 lung is 60.3%; with A549/ATCC NSCLC, 65.4%; with 786-0 renal, 89%; in the test with COLO 205 colon it was 118%.

As for `CC(=O)Oc1ccc(N2C(=O)C(Cl)=C(Nc3cccc(C(F)(F)F)c3)C2=O)cc1`, the growth with NCI-H23 lung was 100%; in the test on NCI-H226 lung, 92.1%; with NCI-H322M lung it was 98.6%; with HOP-62 NSCLC it was 96.9%; with NCI-H460 lung, 102%; in the test with HOP-92 NSCLC, 99.7%. Further, the growth is 86% in the test on NCI-H522 lung, 93.9% with A549/ATCC NSCLC, 95.7% in the test on 786-0 renal and 93.4% with COLO 205 colon.

On to `CCn1cc(C(=O)NNC(=S)Nc2ccc(C)cc2)c(=O)c2ccc(C)nc21`, for which the growth in the test on NCI-H23 lung is 102%; in the test with NCI-H226 lung it was 90.1%; in the test with NCI-H322M lung, 80.4%; in the test with HOP-62 NSCLC it was 108%; in the test on NCI-H460 lung it was 101%; in the test on HOP-92 NSCLC, 95.1%. In addition, the growth in the test on NCI-H522 lung is 97.3%; with A549/ATCC NSCLC, 91.6%; in the test with 786-0 renal it was 102%; in the test with COLO 205 colon, 116%.

As for `C=CCSc1nnc(NC(=O)CCl)s1`, the growth in the test with NCI-H23 lung is 93.6%; with NCI-H226 lung it was 88.8%; with NCI-H322M lung it was 101%; with HOP-62 NSCLC, 109%; with NCI-H460 lung, 99.9%; with HOP-92 NSCLC, 112%. Further, the growth in the test on NCI-H522 lung is 85.3%; with A549/ATCC NSCLC it was 95.2%; in the test on 786-0 renal, 101%; with COLO 205 colon it was 122%.

As for `CCOC(=O)c1nn(-c2ccc(S(N)(=O)=O)cc2)c2nc(C)cc(=O)n12`, the growth in the test with NCI-H23 lung was 98.5%; in the test on NCI-H226 lung, 104%; in the test on NCI-H322M lung, 102%; in the test on HOP-62 NSCLC, 102%; with NCI-H460 lung it was 109%; in the test on HOP-92 NSCLC, 95%. In addition, the growth in the test with NCI-H522 lung was 100%; with A549/ATCC NSCLC, 102%; in the test with 786-0 renal, 96.5%; in the test with COLO 205 colon, 114%.

On to `COc1ccc(C(O)c2cc3c(N)c(C(=O)Nc4cccc(Br)c4)sc3nc2C)cc1` (stereo not given), for which the growth in the test on NCI-H23 lung was 21.9%; with NCI-H226 lung, 3.81% (active); in the test on NCI-H322M lung it was 45.9%; in the test on HOP-62 NSCLC, 24.3%; in the test on NCI-H460 lung, 0.823% (active); with HOP-92 NSCLC, 24.7%. The growth in the test with NCI-H522 lung is 9.45% (active); in the test on A549/ATCC NSCLC, 11.2%; in the test with 786-0 renal it was 15.3%; with COLO 205 colon, -25% (active).

`COC(=O)/C=C1/SC(=Nc2cccc(OC)c2)N(CCc2c[nH]c3ccc(O)cc23)C1=O`: the growth is 76.1% with NCI-H23 lung; 89.6% in the test with NCI-H226 lung; 95.2% in the test with NCI-H322M lung; 69.8% in the test on HOP-62 NSCLC; 61.3% with NCI-H460 lung; 50.4% in the test on HOP-92 NSCLC. Further, the growth is 54.3% with NCI-H522 lung, 87.3% in the test with A549/ATCC NSCLC, 74.3% in the test with 786-0 renal and 106% in the test on COLO 205 colon.

Values taken from PubChem BioAssay (NCI).
